Results reported in the supplement of paper PMC4022240.
± gives the standard deviation.

B1: Unmod H2A variant L Q L A I R N D E E L N K (peptide)
chain: LQLAIRNDEELNK
B2: Unmod H2A variant R N D E E L N K L L G G V (peptide)
chain: RNDEELNKLLGGV
B3: Unmod H2A variant R N D E E L N K L L G K V (peptide)
chain: RNDEELNKLLGKV
B4: Unmod H2A variant R N D E E L N K L L G R V (peptide)
chain: RNDEELNKLLGRV
B5: Unmod H2A variant L N K L L G G V T I A Q G (peptide)
chain: LNKLLGGVTIAQG
B6: Unmod H2A variant L N K L L G K V T I A Q G (peptide)
chain: LNKLLGKVTIAQG
B7: Unmod H2A variant V T I A Q G G V L P N I Q (peptide)
chain: VTIAQGGVLPNIQ
B8: Unmod H2A variant G V L P N I Q A V L L P K (peptide)
chain: GVLPNIQAVLLPK
B9: Unmod H2A variant I Q A V L L P K K T E S H (peptide)
chain: IQAVLLPKKTESH
B10: Unmod H2B variant P E V S S K G A T I S K K (peptide)
chain: PEVSSKGATISKK

Molecular target: T1, HaloTag-ATRX ADD domain (163-292)
T1 chain: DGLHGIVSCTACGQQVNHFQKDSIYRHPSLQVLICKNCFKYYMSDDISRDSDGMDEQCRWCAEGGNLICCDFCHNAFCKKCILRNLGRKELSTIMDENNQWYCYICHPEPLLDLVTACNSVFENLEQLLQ
Test: peptide microarray binding signal (635 nm), min-max normalized on array (fraction of array maximum); higher = stronger binding
Conditions: peptide region: Unmod H2A variant; binder concentration: 50 nM
Procedure, shortened: (§1)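 For each library, binding signal was taken as the triplicate-spot mean intensity and then min-max scaled. Spots of histone 13-mer peptide–cellulose conjugates on nitrocellulose, printed in triplicate with a Cy3 tracer, were probed for 1 h at 4°C with either biotin-labelled HaloTag reader fusions (10 nM to 1 μM) and streptavidin-Alexa Fluor 647 or rabbit histone antibodies (1:10,000 to 1:2,000) and anti-rabbit Alexa 647. Readout at 635 nm came from an Axon GenePix 4000B.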

Row | Binder | peptide microarray binding signal
1 | B1 | 0.0213 ± 0.0039
2 | B2 | 0.0156 ± 0.00038
3 | B3 | 0.0192 ± 0.00022
4 | B4 | 0.0189 ± 0.0014
5 | B5 | 0.027 ± 0.0084
6 | B6 | 0.0216 ± 0.0016
7 | B7 | 0.0238 ± 0.001
8 | B8 | 0.0417 ± 0.0058
9 | B9 | 0.0353 ± 0.0028

Same assay, conditions: peptide region: Unmod H2A variant; binder concentration: 500 nM

Row | Binder | peptide microarray binding signal
10 | B1 | 0.0279 ± 0.0038
11 | B2 | 0.0164 ± 0.00093
12 | B3 | 0.024 ± 0.0011
13 | B4 | 0.00157 ± 0.00011
14 | B5 | 0.0141 ± 0.0028
15 | B6 | 0.028 ± 0.0031
16 | B7 | 0.0447 ± 0.00046
17 | B8 | 0.0254 ± 0.026
18 | B9 | 0.0333 ± 0.018

molecular target: HaloTag-ING2 PHD (mouse Ing2 200-280); test: as above; conditions: peptide region: Unmod H2A variant; binder concentration: 10 nM
Procedure, shortened: as §1

Row | Binder | peptide microarray binding signal
19 | B1 | 0.005968 ± 4.9e-05
20 | B2 | 0.00412 ± 5.7e-05
21 | B3 | 0.00513 ± 0.00017
22 | B4 | 0.00269 ± 9.9e-05
23 | B5 | 0.00615 ± 0.00035
24 | B6 | 0.006087 ± 5.8e-05
25 | B7 | 0.0169 ± 0.00042
26 | B8 | 0.0142 ± 0.0058
27 | B9 | 0.0199 ± 0.00099

same assay, conditions: peptide region: Unmod H2A variant; binder concentration: 100 nM

Row | Binder | peptide microarray binding signal
28 | B1 | 0.03182 ± 0.00024
29 | B2 | 0.00397 ± 0.0011
30 | B3 | 0.00907 ± 0.002
31 | B4 | 0.0085 ± 0.00045
32 | B5 | 0.0259 ± 0.0025
33 | B6 | 0.032 ± 0.015
34 | B7 | 0.0193 ± 0.0019
35 | B8 | 0.0437 ± 0.0091
36 | B9 | 0.0828 ± 0.029

molecular target: anti-H3K4me3 antibody ab8580; test: as above; conditions: peptide region: Unmod H2A variant; binder concentration: 1:2,000 dilution
Procedure, shortened: as §1

Row | Binder | peptide microarray binding signal
37 | B1 | 0.0182 ± 0.0049
38 | B2 | 0.0091 ± 0.00022
39 | B3 | 0.00181 ± 0.00069
40 | B4 | 0.000189 ± 4.1e-06
41 | B5 | 0.00748 ± 0.0012
42 | B6 | 0.00715 ± 0.00038
43 | B7 | 0.00821 ± 0.007
44 | B8 | 0.000944 ± 0.00025
45 | B9 | 0.00283 ± 0.0019

same assay, conditions: peptide region: Unmod H2A variant; binder concentration: 1:10,000 dilution

Row | Binder | peptide microarray binding signal
46 | B1 | 0.00422 ± 0.00051
47 | B2 | 0.00171 ± 3.3e-05
48 | B3 | 0.00217 ± 3.9e-05
49 | B4 | 0.0016 ± 9.6e-05
50 | B5 | 0.00177 ± 0.0002
51 | B6 | 0.00171 ± 3.3e-05
52 | B7 | 0.00451 ± 0.0005
53 | B8 | 0.0081 ± 0.0012
54 | B9 | 0.00371 ± 0.00028

molecular target: anti-H3K9me3 antibody ab8898; test: as above; conditions: peptide region: Unmod H2A variant; binder concentration: 1:2,000 dilution
Procedure, shortened: as §1

Row | Binder | peptide microarray binding signal
55 | B1 | 0.00439 ± 0.00042
56 | B2 | 0.0018 ± 0.00014
57 | B3 | 0.00159 ± 3.2e-05
58 | B4 | 0.000604 ± 2e-05
59 | B5 | 0.0011 ± 4.3e-05
60 | B6 | 0.00115 ± 4.6e-05
61 | B7 | 0.00338 ± 0.00037
62 | B8 | 0.00384 ± 0.00031
63 | B9 | 0.00285 ± 0.00015

same assay, conditions: peptide region: Unmod H2A variant; binder concentration: 1:10,000 dilution

Row | Binder | peptide microarray binding signal
64 | B1 | 0.00588 ± 0.00021
65 | B2 | 0.00259 ± 6.1e-05
66 | B3 | 0.001787 ± 1.7e-05
67 | B4 | 0.00173 ± 3.3e-05
68 | B5 | 0.00138 ± 3.6e-05
69 | B6 | 0.001614 ± 1.6e-05
70 | B7 | 0.00306
71 | B8 | 0.0113 ± 0.0018
72 | B9 | 0.0045 ± 0.00048

Molecular target: T1, HaloTag-ATRX ADD domain (163-292)
Test: as above
Conditions: peptide region: Unmod H2B variant; binder concentration: 50 nM
Procedure, shortened: as §1

Row | Binder | peptide microarray binding signal
73 | B10 | 0.0052 ± 0.00018

Same assay, conditions: peptide region: Unmod H2B variant; binder concentration: 500 nM

Row | Binder | peptide microarray binding signal
74 | B10 | 0.00605 ± 0.00026

molecular target: HaloTag-ING2 PHD (mouse Ing2 200-280); test: as above; conditions: peptide region: Unmod H2B variant; binder concentration: 10 nM
Procedure, shortened: as §1

Row | Binder | peptide microarray binding signal
75 | B10 | 0.003103 ± 3e-05

same assay, conditions: peptide region: Unmod H2B variant; binder concentration: 100 nM

Row | Binder | peptide microarray binding signal
76 | B10 | 0.00468 ± 0.00025

molecular target: anti-H3K4me3 antibody ab8580; test: as above; conditions: peptide region: Unmod H2B variant; binder concentration: 1:2,000 dilution
Procedure, shortened: as §1

Row | Binder | peptide microarray binding signal
77 | B10 | 0.00051 ± 1.5e-05

same assay, conditions: peptide region: Unmod H2B variant; binder concentration: 1:10,000 dilution

Row | Binder | peptide microarray binding signal
78 | B10 | 0.000742 ± 1.3e-05

molecular target: anti-H3K9me3 antibody ab8898; test: as above; conditions: peptide region: Unmod H2B variant; binder concentration: 1:2,000 dilution
Procedure, shortened: as §1

Row | Binder | peptide microarray binding signal
79 | B10 | 0.000362 ± 1.3e-05

same assay, conditions: peptide region: Unmod H2B variant; binder concentration: 1:10,000 dilution

Row | Binder | peptide microarray binding signal
80 | B10 | 0.000634
